Experimental data reported in PubChem BioAssay (NCI).
Compounds without any hit were thinned out: in the full panel of roughly 79,000, 15% have a hit. Calls of active or inactive are those of the source. Rule as the data show it: active = growth inhibition above about 70%; inactive = the rest.

Experiments:
[1] = NCI Yeast Anticancer Drug Screen. Data for the rad50 strain (AID 155);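 also: 0% = growth of vehicle-only cultures of the same strain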; settings: S. cerevisiae rad50 strain growth inhibition; at 50.0 µM; active compounds read high
Procedure, shortened: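 Growth of the mutant yeast was measured after compound exposure and referenced to vehicle-treated cultures.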

[2] = NCI Yeast Anticancer Drug Screen. Data for the mec2-1 strain (AID 157); settings: S. cerevisiae mec2-1 strain, at 50.0 µM, active compounds read high
Procedure, shortened: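 Compounds were applied to mec2-1 yeast cells. Their growth was then compared with that of vehicle-treated cultures to give growth inhibition.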

[3] = NCI Yeast Anticancer Drug Screen. Data for the sgs1 mgt1 strain (AID 161);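 also: 0% = growth of cultures given vehicle only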; settings: S. cerevisiae sgs1 mgt1 strain, at 50.0 µM, active compounds read high
Procedure, shortened: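 Yeast cells carrying a defined DNA-repair defect were exposed to test compounds. Growth inhibition was measured relative to vehicle-treated controls.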

[4] = NCI Yeast Anticancer Drug Screen. Data for the cln2 rad14 strain (AID 165);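 also: 0% = growth equal to vehicle treated cultures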; settings: S. cerevisiae cln2 rad14 strain, at 50.0 µM, active compounds read high
Procedure, shortened: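 Strain: cln2 rad14 yeast, altered in cell cycle control and DNA damage repair. Read-out: growth inhibition vs vehicle.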

[5] = NCI Yeast Anticancer Drug Screen. Data for the bub3 strain (AID 167); settings: S. cerevisiae bub3 mutant strain, at 50.0 µM, active compounds read high
Procedure, shortened: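 Whole-cell yeast assay. The mutant strain was incubated with compounds, and growth inhibition was determined by comparison with vehicle-treated cells.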

[6] = NCI Yeast Anticancer Drug Screen. Data for the mlh1 rad18 strain (AID 175); settings: S. cerevisiae mlh1 rad18 strain growth inhibition; at 50.0 µM; active compounds read high
Procedure, shortened: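 A repair-deficient yeast strain is exposed to test compound, and growth is scored relative to vehicle-treated controls.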

Measured: growth inhibition

N#C/C(=C\c1c(Cl)cccc1Cl)c1nc(-c2ccc(Cl)cc2)cs1
inactive: [1] -32.4% | [2] -40.6% | [3] -25.5% | [4] -23.6% | [5] -17.4% | [6] -32.9%

Cc1cc(OCc2nnc3n2S(=O)(=O)c2ccccc2N3C)ccc1Cl
inactive: [1] 49.4% | [2] 2% | [3] -21.8% | [4] -0.75% | [5] -30.4% | [6] -22.4%

CCCCN(CCCC)C1=Nc2ccccc2-n2c(nnc2C(=O)OCC)C1
inactive: [1] 24.4% | [2] 44.5% | [3] 22.9% | [4] 15.2% | [5] 52% | [6] 50.4%

[O-][n+]1ccncc1Cl
inactive: [1] -1.15% | [2] -0.65% | [3] -2.75% | [4] 0.55% | [5] 18.6% | [6] 7.05%

COc1ccc(Cl)cc1NC(=O)c1ccc(C(=O)Nc2cc(Cl)ccc2OC)cc1
inactive: [1] -5.85% | [2] 7.3% | [3] -10.2% | [4] -22.9% | [5] 0.7% | [6] 9.5%

COCC12CCC(OC)C34C5CC6(O)C(OC)CC(OC(C)=O)(C5C6OC(=O)c5ccccc5)C(C(OC)C13)C4N(C)C2 (stereo not given)
inactive: [1] -24.5% | [2] -23.8% | [3] -26.5% | [4] -8.9% | [5] -1.45% | [6] -77.5%

CC1(C)CC(OP(=O)(c2ccccc2)c2ccccc2)CC(C)(C)N1O
inactive: [1] 5.25% | [2] 12.8% | [3] -6.3% | [4] 3.1% | [5] 13.3% | [6] 11.2%

COC(=O)C1OC(O[C@H]2CC[C@]3(C)[C@H]4CC=C5[C@@H]6CC(C)(C)CC[C@]6(C(=O)OC6OCC(O)C(O)C6OC6OC(C)C(OC7OCC(OC8OCC(O)C(O)C8O)C(O)C7O)C(O)C6O)[C@H](O)C[C@@]5(C)[C@]4(C)CC[C@H]3C2(C)C)C(O)C(O)C1O (stereo not given in full)
inactive: [1] 26.3% | [2] 17% | [3] 10.3% | [4] 11.9% | [5] 42.6% | [6] 32.2%

CNC(CCNCCc1ccccc1)CNCCc1ccccc1 (stereo not given)
inactive: [1] 44.1% | [2] 4.8% | [3] 22.8% | [4] 3.85% | [5] 5.7% | [6] 22.2%

O=C(O)/C=C\c1cccc([N+](=O)[O-])c1
inactive: [1] 11.9% | [2] -16.4% | [3] 7.4% | [4] 22.3% | [5] 27.6% | [6] -14.8%

O=[N+]([O-])c1ccc2c(c1)Sc1ccccc1N2
inactive: [1] -16.8% | [2] -14.4% | [3] -26.7% | [4] -21.8% | [5] -25.2% | [6] -22.6%

CCOC(=O)C(Cc1ccc(OC)c(C)c1)(NC(C)=O)C(=O)OCC
inactive: [1] -0.3% | [2] 5.1% | [3] -3.45% | [4] -14.2% | [5] 3.85% | [6] 6.4%

COc1ccc(OC)c(/C=C/c2ccc(NC(=O)Nc3ccccc3Cl)cc2)c1
inactive: [1] 10.8% | [2] 2.3% | [3] -7.9% | [4] -39.1% | [5] 1.2% | [6] 13.8%

COc1ccc(C(O)(c2ccccc2)c2nccc3ccccc23)cc1 (stereo not given)
inactive: [1] 6.6% | [2] 3.75% | [3] 30.4% | [4] 1.45% | [5] 10.3% | [6] -9.4%

CCOC(=O)Nc1ccc(C2SCCN2C(=O)NC)cc1 (stereo not given)
inactive: [1] 8.35% | [2] -22.1% | [3] 18.4% | [4] 17.4% | [5] 5.85% | [6] 32.2%

Nc1c2ccccc2nc2nccnc12
inactive: [1] 3.6% | [2] 2.65% | [3] 5.95% | [4] 16.9% | [5] -3% | [6] 30.4%

SCc1ccc(-c2ccc(CS)cc2)cc1
inactive: [1] 4.65% | [2] 2.55% | [3] 40% | [4] 39.8% | [5] 39.1% | [6] 23.3%

OC12CCCCCC1(N1CCOCC1)c1ccccc12 (stereo not given)
inactive: [1] -8.2% | [2] -11.7% | [3] -29.7% | [4] -21.1% | [5] -37.2% | [6] -24.3%

CCOC(=O)NCS(=O)(=O)N1CCOCC1
inactive: [1] 25.6% | [2] 9.25% | [3] 8% | [4] 19.6% | [5] 3.45% | [6] 9.7%

Cc1cccc(CN(C)C)c1C=C(c1ccccc1)c1ccccc1
inactive: [1] 11.9% | [2] -1% | [3] 10.6% | [4] -0.05% | [5] 8.7% | [6] 33%

O=S(=O)(c1ccccc1)C1(Sc2ccccc2)CC(Br)[C@@H](Br)C1 (stereo not given in full)
inactive: [1] 21.9% | [2] 7.3% | [3] 25.5% | [4] 8% | [5] -6.65% | [6] -5.55%

Cc1cc(=O)c2c(ccc3c(=O)cc(C)[nH]c32)[nH]1
inactive: [1] -56.8% | [2] -21.2% | [3] -14.3% | [4] -52.2% | [5] -3.1% | [6] 3.25%

C[C@@H]1OC2(O)[C@H]3CCCN3S(=O)(=O)CCN2C1=O (stereo not given in full)
inactive: [1] 30.5% | [2] -14.8% | [3] -8.05% | [4] 16.7% | [5] -11.7% | [6] -1.2%

Cc1ccc2c(=O)cc(-c3ccccc3)[nH]c2n1
inactive: [1] -48% | [2] -57% | [3] -42.1% | [4] 11.8% | [5] -59.1% | [6] -41.1%

O=C1CSC(c2ccccc2F)N1c1ncccn1 (stereo not given)
inactive: [1] -3.2% | [2] -6.8% | [3] 0.75% | [4] -20.8% | [5] 8% | [6] -1.4%

CNCCCC1c2ccccc2C=Cc2ccccc21
inactive: [1] 5.5% | [2] 2.9% | [3] 12.8% | [4] -1.7% | [5] 0.15% | [6] 11.8%

COc1ccc(/C=C2/C(=O)N=C(NC(C)=O)N2C)cc1OC
inactive: [1] -13.8% | [2] -14.2% | [3] -13.7% | [4] -2.1% | [5] 4.7% | [6] 4.55%

CN1C(=S)C2=C(c3ccccc3)N(C)C(=S)C2=C1c1ccccc1
inactive: [1] 6% | [2] -6.15% | [3] 10.5% | [4] 28.9% | [5] -2.3% | [6] 26.1%

O=CNc1cccc2c(=O)[nH][nH]c(=O)c12
inactive: [1] -21.9% | [2] -46.8% | [3] -56.6% | [4] 18.1% | [5] -26.1% | [6] -39.1%

COCN(COC)c1nc(CCC(Br)(Br)Br)nc(N(COC)COC)n1
inactive: [1] 36.5% | [2] 11.5% | [3] 21.9% | [4] 37% | [5] -2.85% | [6] 31%

O=C(O)c1cccc([N+](=O)[O-])c1Nc1cccc(C(F)(F)F)c1
inactive: [1] 21.4% | [2] 32.5% | [3] 32.5% | [4] 29.3% | [5] 27.1% | [6] 0.25%

COC(=O)C(NC(=O)c1ccccc1)C(C)=O (stereo not given)
inactive: [1] 9.5% | [2] -0.7% | [3] -3.4% | [4] -35.4% | [5] -16.9% | [6] 10%

Cc1ccc(-c2cc(C(=O)NN)c(C#N)c(=O)[nH]2)cc1
inactive: [1] 11.4% | [2] 0.55% | [3] -0.85% | [4] 15.1% | [5] -13.2% | [6] 26.1%

O=C1/C(=C/c2ccccc2)CN(C(=O)Oc2ccccc2)C/C1=C\c1ccccc1
inactive: [1] -21% | [2] -15.2% | [3] -12.9% | [4] 10.3% | [5] -7.05% | [6] -13.8%

Cc1cccc(NS(=O)(=O)c2ccc(Cl)cc2)c1C
active: [1] 98.5% | [2] 98.3% | [3] 98.2% | [4] 98.3% | [5] 98.4% | [6] 98.7%

NCC(=O)Nc1ccc(C(=O)O)cc1
inactive: [1] 28.8% | [2] 17.1% | [3] 7.6% | [4] 4.6% | [5] 4.05% | [6] 9.1%

CC(O)C(O)C(O)C(O)C#N (stereo not given)
inactive: [1] 20.6% | [2] 18% | [3] 12.2% | [4] 11% | [5] 0.15% | [6] 10.1%

CCCS(=O)(=O)N/N=C(\C)c1cccs1
inactive: [1] 3.65% | [2] -8.1% | [3] 3.25% | [4] -35.5% | [5] 1.35% | [6] -4.2%

c1cc[n+]2cc3c(ccc4cc5cccc[n+]5cc43)cc2c1
inactive: [1] 17.4% | [2] 11.1% | [3] 31.4% | [4] 58% | [5] -2.3% | [6] 11.6%

O=C1NC(CN2CCCC(O)C2)C(=O)NC1CN1CCCC(O)C1 (stereo not given)
inactive: [1] 2% | [2] 9.35% | [3] 13.3% | [4] -22.8% | [5] -4.45% | [6] 7.6%
